Only some compounds are listed: those with a hit (about 6.2% of all), similar ones and a draw of the others.
VP16 counter: Gal4-VP16 reporter inhibition counter-screen | Drosophila S2 Gal4-VP16 UAS-luciferase, luminescence, 20 h | Potency, µM (doses to about 53.6 µM), actives largely listed as inhibitors | actives 3.5% (n = 310,000) | AID 2546;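 also: Gal4-VP16 expression switched on by copper sulfate through the metallothionein promoter; nearly all actives have a fitted effect of over 50% in size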
RORgamma inh: blocks mouse ROR gamma transcriptional activity. Drosophila S2 Gal4-RORgamma UAS-luciferase reporter, 20 h. P51450. Potency, µM (series often up to 53.6 µM), most hits filed as inhibitors. actives 5.4% (n = 310,000). AID 2551; also: nearly all actives have a fitted effect of over 60% in size
Target sequence (P51450 whole entry, looked up, the tested form may be a part): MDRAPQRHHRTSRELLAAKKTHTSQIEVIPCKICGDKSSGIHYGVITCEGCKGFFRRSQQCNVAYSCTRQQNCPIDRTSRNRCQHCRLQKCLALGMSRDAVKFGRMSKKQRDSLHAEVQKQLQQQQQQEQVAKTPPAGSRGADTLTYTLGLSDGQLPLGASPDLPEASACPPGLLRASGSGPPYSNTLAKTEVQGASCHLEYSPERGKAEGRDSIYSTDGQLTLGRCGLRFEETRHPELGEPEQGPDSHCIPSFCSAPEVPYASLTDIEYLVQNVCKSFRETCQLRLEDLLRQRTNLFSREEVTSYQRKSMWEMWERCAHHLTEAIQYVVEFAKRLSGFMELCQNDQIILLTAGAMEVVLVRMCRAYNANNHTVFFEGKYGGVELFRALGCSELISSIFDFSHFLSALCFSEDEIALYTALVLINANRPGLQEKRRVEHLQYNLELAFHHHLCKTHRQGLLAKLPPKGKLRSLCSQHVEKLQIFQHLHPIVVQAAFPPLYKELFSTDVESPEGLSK
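Stable Schneider cell line, Gal4 DNA-binding domain fused to ROR gamma, UAS-luciferase. Cmpd 1 hr RT → CuSO4 700 uM final → 20 hr RT → luciferase reagent 10 min → luminescence.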
KinaseGlo FLuc: blocks Kinase-Glo luciferase, a counter-screen artifact. Q27757. Kinase-Glo luciferase, ATP luminescence, 8 min. Potency, µM (highest dose often 38.3 µM), most hits filed as inhibitors. actives 0.28% (n = 200,000); also: nearly all actives have a fitted effect of over 60% in size
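Compound is pinned into ATP-containing buffer (10 uM ATP, imidazole pH 7.2, 7 mM MgCl2). Kinase-Glo luciferase reagent is then added. Light output is recorded following an 8-min room-temperature incubation.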
Large screens that a line does not name were inactive. Calls follow the shape of the dose curve; as a rule, active = well fitted curve in the direction sought with a large enough effect; inconclusive = small, poorly fitted or top-dose-only effect, or another doubt; inactive = no such curve, though single readings can be large; an effect the other way counts as inactive or inconclusive.

CC(NC(=O)OC(C)(C)C)C(=O)NC(CCC(=O)OCc1ccccc1)C(N)=O (stereo unspecified)	none
COc1ccc(C(=O)Nc2cc(C)on2)c(OC)c1	none (no result: KinaseGlo FLuc)
O=C(c1ccc(-n2c(=O)c(=O)[nH]c3ccccc32)cc1)N1CCCN(Cc2ccccc2)CC1	none (no result: VP16 counter, RORgamma inh)
Cc1ccc(CN2CCN(/N=C/C=C/c3ccccc3[N+](=O)[O-])CC2)cc1	none
N=c1n(Cc2ccccc2)c2ccccc2n1CC(O)COc1ccccc1 (stereo unspecified)	none
Cc1cc(C)c(C#N)c(SCC(=O)c2ccccc2)n1	none
CC(C)CN1C(=O)c2ccc(C(=O)Nc3ccccn3)cc2C1=O	none
CCn1c(CCNC(=O)c2ccc(C)cc2)n[nH]c1=S	none
CCOc1ccc(-c2cc(CCCC(=O)NCc3ccco3)no2)cc1	VP16 counter inconclusive, RORgamma inh 0.112µM
Cc1nn(-c2cc(C)c3ccccc3n2)c2c1C1C(C2)C1(C)C (stereo unspecified)	VP16 counter 18µM, RORgamma inh 0.71µM
COCn1c2ccccc2c2nnc(C(=O)O)nc21	none (no result: KinaseGlo FLuc)
CC(C)(C)CC(=O)NC(=S)NCc1ccccc1	VP16 counter 8.9µM, RORgamma inh 1.1µM
CN1CCCN([C@@H](c2ccccc2)c2ccc(Cl)cc2)CC1	none
CCC(=O)Nc1nc2ccccc2n1Cc1ccc(Cl)cc1	VP16 counter 1.3µM, RORgamma inh 0.4µM
O=C(c1cnn2c(C(F)F)cc(-c3ccccc3)nc12)N1CCN(Cc2ccc3c(c2)OCO3)CC1	none (no result: KinaseGlo FLuc)
CC1=C(C(=O)OC(C)C)C(c2ccccc2)NC(=S)N1C (stereo unspecified)	VP16 counter inconclusive, RORgamma inh 14µM
COC(=O)C1=C(C)NC(=O)NC1c1ccc(-c2ccccc2Cl)o1 (stereo unspecified)	RORgamma inh inconclusive
CCOC(=O)N/N=C\c1sccc1C	VP16 counter inconclusive
NC(=O)c1nsc(C(=O)N(c2cccc(F)c2)C(C(=O)NCC2CCCO2)c2ccc3ncccc3c2)c1N (stereo unspecified)	none (no result: KinaseGlo FLuc)
O=C(COc1ccc(Cl)cc1)NCc1nnc(SCC(=O)Nc2ccc(F)cc2F)o1	none
CCOc1ccc(C(=O)N2CCN(Cc3ccccc3)CC2)cc1OCC	none (no result: KinaseGlo FLuc)
CN(C1=C(NC(=O)c2ccccc2)C(=O)c2ccccc2C1=O)C1CCS(=O)(=O)C1 (stereo unspecified)	VP16 counter 7.08µM, RORgamma inh 14.1µM
C[C@@]12C=CC(=O)C=C1CCC1C3CC(O)[C@@](O)(C(=O)CO)[C@]3(C)CC(O)[C@]12F (stereo partly specified)	none
COc1cc2c(cc1OC)C1CCC3=C([C@H](C)OC3=O)N1CC2 (stereo partly specified)	none
CC(=O)c1ccc(N2CCN(C(C)C(=O)NC3CCCc4ccccc43)CC2)cc1 (stereo unspecified)	RORgamma inh inconclusive
CC(C)C[C@@H](CC(=O)N[C@@H](CCC(=O)O)CC(=O)O)NC(=O)[C@@H]1CCCC[C@H]1NC(=O)C[C@H](CCCN)NC(=O)C[C@H](Cc1c[nH]c2ccccc12)NC(=O)[C@@H]1CNCC[C@H]1N	none
CCN(CC)CC(=O)c1c(N)n(Cc2ccccc2)c(=O)n(C)c1=O	none
CCN(C(=O)c1ccccc1F)c1nc(-c2ccc(OC)cc2)cs1	RORgamma inh inconclusive (no result: KinaseGlo FLuc)
CCOC(=O)c1cnc(-n2nc(C)cc2C)nc1NCCO	RORgamma inh inconclusive
CN(CCc1ccccc1)C(=O)CCc1nnc(Cc2ccc3c(c2)OCO3)o1	none (no result: KinaseGlo FLuc)
COc1ccc(C2=NCN(c3ccc(C)cc3)C(=S)N2)cc1	VP16 counter 2.82µM
O=C(N/N=C\c1c(O)ccc2ccccc12)c1cncc(Br)c1	VP16 counter 4.5µM, RORgamma inh 5µM (no result: KinaseGlo FLuc)
CC(=O)[C@H]1CC[C@H]2C3CC=C4C[C@@H](O)CC[C@]4(C)C3CC[C@]12C (stereo partly specified)	none (no result: KinaseGlo FLuc)
CN(c1ccccc1C(=O)Nc1cccc(Cl)c1Cl)S(C)(=O)=O	none
Cc1c(CCC(=O)O)c(=O)oc2cc3occ(-c4ccc(F)cc4)c3cc12	VP16 counter inconclusive, RORgamma inh 2.82µM
COc1cccc(-n2c(-c3ccccc3)c[nH]c2=S)c1	VP16 counter 10µM, RORgamma inh 11µM (no result: KinaseGlo FLuc)
Cc1ccc(-n2c(Cn3nc(C(F)F)cc3C(F)F)n[nH]c2=S)cc1	RORgamma inh inconclusive
Cc1cccc(C(=O)NN/C=C/C(=O)c2ccccc2)c1	VP16 counter 5.01µM, RORgamma inh 6.31µM (no result: KinaseGlo FLuc)
CCOc1cc(/C=N/N=C(\N)c2nonc2N)cc(Br)c1OCc1cccc2ccccc12	VP16 counter inconclusive, RORgamma inh 13µM
COc1ccccc1CC(=O)Nc1cc2oc3ccccc3c2cc1OC	none
CCN(CC)c1ccc(/C=N/NC(=O)c2cccc(S(=O)(=O)N3CCOCC3)c2)cc1	VP16 counter inconclusive, RORgamma inh 16µM
S=c1[nH]nc(-c2cccs2)n1/N=C/c1cn(-c2ccccc2)nc1-c1cccs1	VP16 counter inconclusive, RORgamma inh 7.94µM (no result: KinaseGlo FLuc)
CCOc1ccccc1OCCN1CCC(Cc2ccccc2)CC1	none
Cc1nc([N+](=O)[O-])c(Br)n1CC(=O)c1ccc(Br)cc1	VP16 counter inconclusive, RORgamma inh 11.2µM
O=C(Nc1nc(-c2ccccc2)cs1)C1COc2ccccc2O1 (stereo unspecified)	none
S=c1[nH]ncn1/N=C/c1ccc(Br)cc1	VP16 counter 4µM, RORgamma inh 2.2µM
CNS(=O)(=O)c1cccc(C(=O)OCC(=O)/C=C2/N(C)c3ccccc3C2(C)C)c1	VP16 counter 0.398µM, RORgamma inh inconclusive
CN1C2CCC1CC(OC(=O)C(O)c1ccccc1)C2 (stereo unspecified)	none
O=C(CSc1nnc(-c2ccncc2)o1)Nc1ccccc1C(F)(F)F	none (no result: KinaseGlo FLuc)
O=C(NCC(c1cccnc1)N1CCN(c2ccc(F)cc2)CC1)OCc1ccccc1 (stereo unspecified)	VP16 counter inconclusive, RORgamma inh 12.6µM
Cc1cc(C)c(NC(=O)NC2CCCCC2)c(C)c1	none
Cc1ccccc1N=Nc1c(C)[nH]n(C(N)=S)c1=O	VP16 counter 1µM, RORgamma inh 0.4µM
COc1ccc(Cn2c(=S)[nH]c3cc(C(=O)N4CCN(c5ccccc5)CC4)ccc3c2=O)cc1	RORgamma inh inconclusive (no result: KinaseGlo FLuc)
O=C(Nc1nnc(-c2ccco2)o1)c1ccc(S(=O)(=O)N2CCCC2)cc1	none
NC(=O)c1ccccc1N/C=C/C(=O)c1ccccc1	VP16 counter inconclusive, KinaseGlo FLuc 11.2µM
O=C(c1cc(-c2ccc(Cl)cc2)n(-c2ccc(Cl)c(Cl)c2)n1)N1CCOCC1	VP16 counter inconclusive, RORgamma inh 2.2µM
Cc1oc2ccc(NS(=O)(=O)c3cccc4cccnc34)cc2c1C(=O)OC(C)C	RORgamma inh inconclusive
CCC/C=N/NC(=O)c1cccc(Br)c1	RORgamma inh inconclusive
COc1ccc(CCNC(=O)CSc2nnc3ccc(-c4cccnc4)nn23)cc1	none
Cn1ccnc1Sc1ccc(C(N)=O)cc1[N+](=O)[O-]	RORgamma inh inconclusive
O=C(N/N=C/c1ccc(O)c([N+](=O)[O-])c1)c1ccncc1	none (no result: KinaseGlo FLuc)
COc1ccc(C)cc1NC(=S)NNC(=O)c1c(Br)cnn1C	RORgamma inh 2µM
COc1ccc(C)cc1NC(=S)NNC(=O)c1ccccc1Cl	RORgamma inh inconclusive
CCCCn1c(-c2ccco2)nc2ccccc2c1=O	none
CCOC(=O)N=Nc1c(O)n(CC)c2ccccc12	VP16 counter inconclusive
COc1cccc(-c2cn3nc(C)c(C)nc3n2)c1	KinaseGlo FLuc 11µM
N#Cc1ccc(NC(=O)c2cc(-c3cccs3)on2)cc1	none
CCOC(=O)c1c(/N=C/c2ccc(O)cc2O)sc2c1CCC2	none
COc1ccccc1C(=O)NCC(=O)N/N=C(\C)Cc1ccccc1	none (no result: KinaseGlo FLuc)
Cc1cccc(NC(=S)/N=C(\N)Nc2nc(C)c3ccc(C)cc3n2)c1	VP16 counter 3.5µM, RORgamma inh 1µM
OCCN(CCO)c1ccc2ccccc2c1	none
O=C(c1ccc2c(c1)OCO2)N1CCN(S(=O)(=O)N2CCCCC2)CC1	none (no result: KinaseGlo FLuc)

Source: PubChem BioAssay (National Center for Advancing Translational Sciences (NCATS))
